Assay outcomes from PubChem BioAssay.
In the library only some 5.1% were active in any assay of this set; here they are far more common.
CRFBP-R2 block: antagonists of CRF-binding protein/CRF-R2 receptor complex | HEK293 CRF-R2/CRF-BP, CRF-induced calcium fluorescence | inhibition, % at 11.8 µM | hit rate 0.59% among 350,000 | AID 588475;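 active means inhibition of the ligand-induced calcium signal above about 50% at the single tested concentration, limit read from the data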
TMEM16A inh: inhibitors of mouse TMEM16A calcium-activated chloride channel; Q8BHY3; HEK293 TMEM16A/YFP iodide influx fluorescence, ionomycin; normalized B-score (activity score, 25-100; higher = stronger inhibition) at 10 µM; hit rate 1.2% among 310,000; AID 588511;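 active means ratio plate-corrected score three or more library SD toward inhibition, starting fluorescence score within five deviations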;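 further: score derived from kinetic fluorescence span divided by baseline fluorescence per well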
Target sequence (Q8BHY3 whole entry, looked up): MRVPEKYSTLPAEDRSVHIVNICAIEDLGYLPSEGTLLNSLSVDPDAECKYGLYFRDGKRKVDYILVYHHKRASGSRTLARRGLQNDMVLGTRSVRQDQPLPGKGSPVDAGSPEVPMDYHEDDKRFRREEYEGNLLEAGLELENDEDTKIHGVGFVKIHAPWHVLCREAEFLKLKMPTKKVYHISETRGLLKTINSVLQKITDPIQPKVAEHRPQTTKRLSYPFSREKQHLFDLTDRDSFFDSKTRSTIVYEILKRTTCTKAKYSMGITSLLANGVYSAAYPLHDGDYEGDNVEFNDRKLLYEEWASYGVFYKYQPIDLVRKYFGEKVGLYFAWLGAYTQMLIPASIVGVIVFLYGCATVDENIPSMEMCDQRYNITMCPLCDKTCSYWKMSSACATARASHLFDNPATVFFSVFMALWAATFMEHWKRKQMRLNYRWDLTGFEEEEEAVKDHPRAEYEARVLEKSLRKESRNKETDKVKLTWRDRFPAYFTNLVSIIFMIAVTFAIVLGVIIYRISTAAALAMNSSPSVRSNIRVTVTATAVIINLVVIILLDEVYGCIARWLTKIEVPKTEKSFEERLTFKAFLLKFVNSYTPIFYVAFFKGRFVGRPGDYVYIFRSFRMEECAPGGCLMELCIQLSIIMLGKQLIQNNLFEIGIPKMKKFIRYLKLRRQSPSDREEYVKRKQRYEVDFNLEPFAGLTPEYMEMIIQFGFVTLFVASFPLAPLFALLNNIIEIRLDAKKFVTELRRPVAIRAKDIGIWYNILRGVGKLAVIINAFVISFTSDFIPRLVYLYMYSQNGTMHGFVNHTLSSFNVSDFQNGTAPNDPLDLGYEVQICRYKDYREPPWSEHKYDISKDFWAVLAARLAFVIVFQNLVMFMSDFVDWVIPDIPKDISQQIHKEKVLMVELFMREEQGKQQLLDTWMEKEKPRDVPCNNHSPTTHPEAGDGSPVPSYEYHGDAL
NR3A LBD binder: NR3A (human) ligand-binding domain modulation; NR3A LBD differential scanning fluorimetry, Tm shift; 0% = protein alone, 100% = glycine-bound protein; Tm shift relative to glycine control, % at 25 µM; hit rate 2.5% among 340,000;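 active means melting temperature shift of at least 10% of the positive control shift, at one fixed dose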
CRFR2-BP ag: agonists of human CRF-binding protein/CRF-R2 receptor complex; hit rate 0.46% among 350,000; activation, % at 13.2 µM; AID 588473; HEK293 CRF-R2/CRF-BP, calcium dye fluorescence (FLIPR); percent of saturating CRF peptide response;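 active means activation of at least 50%, plus an integration ratio under a set limit after plate pattern correction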
ANO1 activ: mouse TMEM16A channel activation, primary screen; hit rate 0.3% among 340,000; AID 623877; B-score at 10 µM; HEK293 TMEM16A/YFP-H148Q/I152L, iodide quench fluorescence; active compounds read low; Q8BHY3;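 active means fluorescence-ratio B-score plate-corrected deviation score at least 3 library SD below zero, with starting fluorescence score within 5 deviations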;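 further: channel opened by trigger with iodide after compound preincubation; score built on the fluorescence ratio of max minus min over baseline; more negative score means more quench and so TMEM16A activation or potentiation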
MPTP inh: inhibitors of mitochondrial permeability transition pore | isolated mouse mitochondria, Ca2+ swelling absorbance, 30 min | inhibition, % at 10 µM | hit rate 1.4% among 360,000 | AID 602449;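 active means inhibition of 50% or more, scaled per plate between neutral and stimulator controls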
MPTP counter: Rhodamine 123 counter-screen of mitochondrial pore hits; inhibition, % at 10 µM; hit rate 78% among 5,000; isolated mitochondria, membrane potential, Rhodamine 123 fluorescence; shares compounds with MPTP inh; in the data active means inhibition above about 22%
Of the large screens only hits and unclear results are named; the others gave an inactive call (follow-up assays come after a bar, where shown).

COc1ccc(CNC(=O)c2cn(Cc3ccc(S(=O)(=O)N(C)C)cc3)c(=O)s2)cc1	none (no result: CRFBP-R2 block, TMEM16A inh, NR3A LBD binder, CRFR2-BP ag, ANO1 activ)
O=C(NNC(=S)Nc1ccc(Cl)cc1)c1ccccc1OC(F)F	CRFR2-BP ag 51, MPTP inh 73 | MPTP counter 86
CCCCNC(=O)CSc1nnc(-c2cccc(S(=O)(=O)N3CCOCC3)c2)o1	none (no result: TMEM16A inh)
COc1ccc(C(=O)/C=C/Nc2ccc(S(=O)(=O)Nc3cccc(C(C)=O)c3)cc2)cc1	NR3A LBD binder 13, MPTP inh 97 | MPTP counter 84
Cc1cc(C)c(O)c(-c2cc(C(=O)Nc3cccnc3)[nH]n2)c1	MPTP inh 59 | MPTP counter 60
Cc1cc(=O)[nH]c(SCC(=O)N2CCC(Cc3ccccc3)CC2)n1	none
C(=C\c1nc(N2CCCCCC2)c2ccccc2n1)/c1ccccc1	MPTP inh 65 | MPTP counter 93
CC(C)C(C(=O)NC1CCCC1)N1CCC(O)(c2ccc(Cl)cc2)CC1 (stereo unspecified)	none (no result: CRFBP-R2 block, TMEM16A inh, NR3A LBD binder, CRFR2-BP ag, ANO1 activ)
COC(=O)[C@@]12C[C@@H](CC(=O)NCc3ccc(OC)c(OC)c3)C(=O)N(Cc3cccc4ccccc34)C1=CCC(C)(C)C2	none (no result: CRFBP-R2 block, TMEM16A inh, NR3A LBD binder, CRFR2-BP ag, ANO1 activ)
COc1ccc(Cl)cc1C(=O)Nc1ccncc1	none
Cc1cc(NC(=O)c2ccc([N+](=O)[O-])cc2)no1	none
O=[N+]([O-])c1ccc(O)c(/C=N/Nc2ccccc2Cl)c1	MPTP inh 93.9 | MPTP counter 90.8
Cn1ncc(Br)c1C(=O)NC1CCCCCC1	none
COc1ccc(N2CCN(C(=O)CSc3nnc(-c4cc5ccccc5cc4O)n3C)CC2)cc1	none
Cc1ccccc1NC(=O)NCCc1ccc(Cl)cc1	none
O=C(Nc1ccc(F)cc1)Nc1nnc(-c2ccncc2)s1	MPTP inh 91 | MPTP counter 89
CC(=O)Nc1cccc(/C(C)=N/NC(=O)c2ccc(NS(=O)(=O)c3cccs3)cc2)c1	none
COc1ccc(NCC(=O)N/N=C/c2c(C)nn(Cc3ccccc3)c2Cl)cc1	none
CC(C)(C)c1ccc(C(=O)OC/C(O)=C(\C#N)c2nc3ccccc3s2)cc1	NR3A LBD binder 17, MPTP inh 97 | MPTP counter 70
CC1(C)CC(NC(=O)c2ccc(Cl)c(S(=O)(=O)N(Cc3ccccc3)c3ccccc3)c2)CC(C)(C)N1	MPTP inh 97 | MPTP counter inactive
Cn1nc(C(C)(C)C)cc1NC(=O)Nc1cc(Cl)cc(Cl)c1	MPTP inh 84 | MPTP counter 73
CC(=O)c1c(C)[nH]c(C(=O)CSc2ncnc3sc(-c4ccccc4)cc23)c1C	TMEM16A inh 25, MPTP inh 96.3 | MPTP counter 38.9
O=C(O)C1C2CCC(CC2)C1C(=O)N1CCN(Cc2ccc(F)cc2)CC1 (stereo unspecified)	none
O=C(Nc1ccc(F)cc1)Nc1nnc(COc2ccccc2F)s1	NR3A LBD binder 36, MPTP inh 83 | MPTP counter 83
O=C(Nc1ccc(Br)cc1)C1OCCc2ccccc21 (stereo unspecified)	none
O=C(Nc1ccon1)Nc1ccc(F)cc1F	none
O=C(CSc1c2c(nc3cc(Cl)ccc13)CCCC2)NCCN1CCOCC1	none
CNc1ccccc1C(=O)OCC(=O)N(CCOC)c1c(N)n(CC(C)C)c(=O)[nH]c1=O	none
COc1cc(/C=C2\SC(N)=NC2=O)ccc1OCC(=O)Nc1ccccc1C	none (no result: TMEM16A inh)
O=C(Nc1cccc(-c2csc(Nc3ccccc3)n2)c1)c1cc([N+](=O)[O-])cc(C(F)(F)F)c1	none
Nc1c2c(nc3sc4c(c13)CCCC4)CCCCCC2	MPTP inh 86.1 | MPTP counter 103.5
Cc1ccc(NC(=O)COc2nsnc2N2CCOCC2)cc1Cl	none
CCCS(=O)(=O)NC(=O)C1(C)CCCN(C(=O)c2oc3ccccc3c2C)C1 (stereo unspecified)	none (no result: CRFBP-R2 block, TMEM16A inh, NR3A LBD binder, CRFR2-BP ag, ANO1 activ)
